Several values for one entry are separate records, joined by “and”; a condition that tells them apart may be missing. Equal values may be shown once.
molecular target: Solute carrier family 2, facilitated glucose transporter member 1 (Homo sapiens) (UniProt P11166); test: ST_JUDE_LEISH: Cytotoxicity at 2uM final concentration against transgenic Leishmania Mexicana promastigotes LmGLUT1 that are glucose transport deficient and complemented with the human glucose transporter GLUT1. Activity is measured by DNA content using SYBR green in vitro; assay type: functional
Sequence (P11166 whole entry): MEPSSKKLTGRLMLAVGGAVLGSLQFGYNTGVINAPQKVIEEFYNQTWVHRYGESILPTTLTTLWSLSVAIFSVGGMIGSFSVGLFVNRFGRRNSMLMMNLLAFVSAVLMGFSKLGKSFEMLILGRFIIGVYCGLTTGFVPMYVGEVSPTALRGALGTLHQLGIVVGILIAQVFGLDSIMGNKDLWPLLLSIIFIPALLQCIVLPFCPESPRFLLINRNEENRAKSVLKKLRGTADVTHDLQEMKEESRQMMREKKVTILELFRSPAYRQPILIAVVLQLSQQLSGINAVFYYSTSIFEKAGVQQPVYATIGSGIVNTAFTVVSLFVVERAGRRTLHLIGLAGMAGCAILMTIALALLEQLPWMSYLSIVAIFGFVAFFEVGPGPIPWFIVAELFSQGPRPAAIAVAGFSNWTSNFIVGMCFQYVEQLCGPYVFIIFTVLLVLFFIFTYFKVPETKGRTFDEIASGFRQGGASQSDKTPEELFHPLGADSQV

SMILES | inhibition
CCC(C)NC(=O)CN1CN(c2ccccc2)C2(CCN(C(=O)c3ccc(C(C)(C)C)cc3)CC2)C1=O (centres undefined) | 3.34%
O=C(CSc1nnc(-c2ccccc2Br)[nH]1)c1c[nH]c2ccccc12 | -0.5%
Cc1ccnc(Nc2nc(-c3ccccn3)cs2)c1 | 10.1%
N#Cc1ccc(-c2nc(CO)c(C(=O)NCCCCN3CCC(c4ccc5c(c4OCC(N)=O)CCCC5)CC3)s2)cc1 | 1.02%
CCOC(=O)C1=C(C)NC2=C(C(=O)CC(C)(C)C2)C1c1ccc(Cl)cc1 (centres undefined) | -1.57%
CS(=O)(=O)Nc1cccc(-c2cnc3[nH]cc(-c4ccc(CCC(=O)O)cc4)c3c2)c1 | 2.69%
Cc1cc(=O)c(-c2ccc(Oc3cccc(C(F)(F)F)c3)cc2)c(C)[nH]1 | 0.14% and -4.84%
COc1cccc(-c2ccc(NC(=O)C3CCCN(Cc4cccc(OC)c4O)C3)cc2)c1 (centres undefined) | 3.21%
Cc1cccc(Cn2ccc3c4c(N)nc(N)nc4ccc32)c1 | 80.8%
O=C(Nc1cccc(-c2cccc(-c3nc4cc(C(F)(F)F)ccc4[nH]3)c2)c1)c1ccncc1 | 5.04%
COc1ccc(S(=O)(=O)N2CCCc3ccc(Br)cc32)cc1N1CCN(C(=O)C(Cl)(Cl)Cl)CC1 | 2.54%
Cc1cc(N2CCC(NS(=O)(=O)c3ccc(F)cc3)CC2)nc(Nc2cccc(C#N)c2)n1 | 39.9%
CCC(C)NC(=O)Nc1ccc(-c2cccc(-c3nc4cccc(C)c4[nH]3)c2)cc1 (centres undefined) | 0.47%
CCOC(=O)c1ccc(NC(=O)Nc2ccc(-c3cccc(-c4nc5cccc(C)c5[nH]4)c3)cc2)cc1 | -0.01%
CC(Oc1cccc(Cl)c1)C(=O)N1CCc2ccccc21 (centres undefined) | -1.29%
COc1ccc(NC2=C(c3ccccc3)C(=O)c3ccccc32)cn1 | 7.83%
CN(C)C=Nc1ccc(OCCCCCCOc2ccc(N=CN(C)C)cc2)cc1 | 3.14%
COc1ccc2nccc([C@@H](O)CN3CCC(NCCOc4cccc(C(F)(F)F)c4Cl)CC3)c2c1 | 11.3%
CC1CCCCN1Cc1cccc(-c2c[nH]c3nc(NC4CCCC4)ncc23)c1 (centres undefined) | 10.8%
CN(C)CCCNCc1cn(S(=O)(=O)c2ccccc2Cl)c2ccccc12 | 5.36%

SMILES | inhibition
CCNc1cc(C(=O)N[C@@H](Cc2ccccc2)[C@H](O)CN[C@@H]2CCc3ccccc32)cc(N2CCCC2=O)c1 | 10.5%
CCOc1cc2c(cc1S(=O)(=O)c1ccc(COc3ccc(C(F)(F)F)cc3)cc1)CCN(C)CC2 | 1.72%
CCn1c(-c2nonc2N)nc2c(-c3cccc(NC(=O)Nc4cccc(C(F)(F)F)c4)c3)ncc(OCCCN)c21 | 2.47%
CC(=NNC(N)=O)C1=C(O)C(c2ccccc2)N(C2CCCCC2)C1=O (centres undefined) | -0.44%
CC(C)(C)c1cc(C(=O)N2CCN(c3nccnc3C#N)CC2)n(Cc2ccccc2)n1 | 1.68%
CN1CCN(C(C(=O)NCc2cc(Cl)cc(Cl)c2)c2ccccc2-c2ccsc2)CC1 (centres undefined) | 4.67%
COc1ccc(C)cc1NC(=O)CSc1nc2cccnc2n1C1CCCCC1 | 5.9%
COc1ccc(NC(=O)NC2CCN(c3ccnc4cc(Cl)ccc34)C2)cc1 (centres undefined) | 4.89%
CC1(C)NC(N)=NC(=N)N1OCCCOc1cccc2ccccc12 | 54.8%
Oc1cccc(Nc2ccnc3cc(-c4nccs4)ccc23)c1 | -0.6%
Oc1ccc(CCCNc2nc(NCc3cccc4ccccc34)nc(N3CCNCC3)n2)cc1 | -1.06%
COc1ccc2nc(C)cc(Nc3ccc(Cl)c(Cl)c3)c2c1 | 7.6%
COc1cc2nc(N3CC(C)N(C(=O)Cc4ccc(-c5ccccc5)cc4)C(C)C3)nc(N)c2cc1OC (centres undefined) | 6.24%
Nc1nc(Nc2cccc(Cl)c2)ncc1C(=O)NCc1ccncc1 | 9.01%
COc1cc2c(cc1OC)C(c1ccc(Br)cc1)CN(C)CC2 (centres undefined) | 1.39%
CCC(CC)N1C(=O)C(c2ccccc2)(c2ccccc2)N=C1N | 1.48%
COc1ccc2[nH]c3ccccc3c(=O)c2c1 | -0.87%
CCCCCCN1CCCN(Cc2ccc(C(=O)Nc3ccc(CC)cc3)cc2)CC1 | 11.4%
Nc1nc2c(ncn2OC[C@H]2COP(=O)(O)CO2)c(=O)[nH]1 | -2.05%
